Source: PubChem BioAssay
Calls of active or inactive are those of the source.

Experiments:
[1] = tested on: Human papillomavirus type 1a protein E7 (residues 44-93); assay: small molecules binding HPV E7 44-93 – biochemical, small-molecule microarray, residues 44-93, 635 nm fluorescence, primary screen (AID 1108); details: fluorescence 635 nm, higher = more signal;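 note: E7 fragment applied at 1 µg/mL in TBST for 1 h at 4 C; score combines spot fluorescence with its signal to noise ratio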
[2] = hepatitis C replication reporter changes, two-sided – Huh7 cells, luciferase reporter, HCV replication inhibitor project, primary screen (AID 1109); details: Huh7 HCV replicon luciferase reporter, 48 h; higher = more signal;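 note: huh7 hepatoma cells harbouring a luciferase neomycin HCV replicon reporter; luciferase luminescence as measure of HCV replicon replication; test concentration not given here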
[3] = molecular target: Left-right determination factor 2 (Homo sapiens) (UniProt O00292); assay: small molecules binding LEFTY2 protein – biochemical, small-molecule microarray, 635 nm fluorescence scan, primary screen (AID 1110); details: higher = more signal
Left-right determination factor 2 (Homo sapiens), sequence (O00292 whole entry, looked up): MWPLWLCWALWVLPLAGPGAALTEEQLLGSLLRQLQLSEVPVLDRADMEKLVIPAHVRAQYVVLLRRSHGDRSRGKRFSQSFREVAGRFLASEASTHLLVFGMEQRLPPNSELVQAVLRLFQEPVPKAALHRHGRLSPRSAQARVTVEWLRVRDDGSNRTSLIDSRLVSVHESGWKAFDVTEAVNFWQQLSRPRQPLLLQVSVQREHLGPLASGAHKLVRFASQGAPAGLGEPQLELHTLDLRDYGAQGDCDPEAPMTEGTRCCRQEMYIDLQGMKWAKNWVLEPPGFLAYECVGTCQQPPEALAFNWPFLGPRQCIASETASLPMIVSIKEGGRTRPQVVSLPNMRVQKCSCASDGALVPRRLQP

[4] = molecular target: Calmodulin-1 (Homo sapiens) (UniProt P0DP23); assay: small molecules binding calmodulin-1 with EGTA – biochemical, small-molecule microarray, Cy5-labelled CALM1, profiling panel (AID 1111); details: Cy5-CALM1 binding fluorescence, higher = more signal;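 note: labelled calmodulin applied in Tris saline Tween buffer holding calcium plus EGTA and DTT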
[5] = molecular target: Calmodulin-1 (Homo sapiens) (UniProt P0DP23); assay: small molecules binding Ca-loaded calmodulin-1 – biochemical, small-molecule microarray, Cy5-labelled CALM1, plus calcium, artefact control for SMM control-protein annotation, profiling panel (AID 1112); details: Cy5-CALM1 binding fluorescence, higher = more signal;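 note: score merges spot fluorescence with signal to noise from triplicate slides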
[6] = probe aWnt5a binding to arrayed compounds – biochemical, biotinylated probe, 635/667 nm fluorescence, primary screen (AID 1113); details: small-molecule microarray, higher = more signal;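 note: score merges 667 nm fluorescence intensity with signal-to-noise per printed feature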
[7] = probe aShh binding to arrayed compounds – biochemical, biotinylated probe, 635/667 nm fluorescence, primary screen (AID 1114); details: small-molecule microarray, higher = more signal;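 note: probe is biotin-labelled aShh protein from a stem cell growth factor screen; measures binding of labelled protein to compounds printed on the slide; score merges feature fluorescence at 667 nm with signal-to-noise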
[8] = probe aNog binding to arrayed compounds – biochemical, biotinylated probe, 635/667 nm fluorescence, primary screen (AID 1115); details: small-molecule microarray, higher = more signal;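 note: probe is biotinylated aNog protein used at 0.15 µg/mL for 1 h at 4 C; z-score combines 667 nm fluorescence of each spot with its signal to noise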
[9] = molecular target: Torsin-1A-interacting protein 1 (Homo sapiens) (UniProt Q5JTV8); assay: compound microarray binding of lysate hLAP1 – cell lysate, small-molecule microarray, COS7 lysate, 635/667 nm fluorescence, primary screen (AID 1116); details: 635 nm fluorescence, higher = more signal
Torsin-1A-interacting protein 1 (Homo sapiens), sequence (Q5JTV8 whole entry, looked up): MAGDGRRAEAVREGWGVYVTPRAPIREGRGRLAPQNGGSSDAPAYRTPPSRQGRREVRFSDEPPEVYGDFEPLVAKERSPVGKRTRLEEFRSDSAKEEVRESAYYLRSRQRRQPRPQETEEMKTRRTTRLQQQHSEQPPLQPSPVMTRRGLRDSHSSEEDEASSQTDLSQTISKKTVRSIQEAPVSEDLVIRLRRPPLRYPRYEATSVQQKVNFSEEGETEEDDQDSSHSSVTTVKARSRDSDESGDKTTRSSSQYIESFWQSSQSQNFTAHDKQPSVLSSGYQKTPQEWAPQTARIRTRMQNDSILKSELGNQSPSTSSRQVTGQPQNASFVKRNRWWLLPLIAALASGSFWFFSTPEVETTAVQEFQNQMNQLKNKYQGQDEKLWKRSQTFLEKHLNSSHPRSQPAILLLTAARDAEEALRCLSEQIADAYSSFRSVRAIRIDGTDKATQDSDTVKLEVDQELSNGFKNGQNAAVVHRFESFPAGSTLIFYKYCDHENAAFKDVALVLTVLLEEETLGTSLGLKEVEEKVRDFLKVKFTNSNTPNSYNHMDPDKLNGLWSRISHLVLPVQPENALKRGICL

[10] = molecular target: Alpha-bungarotoxin (Bungarus multicinctus) (UniProt P60615); assay: compounds binding labelled alpha-BTX control protein – biochemical, small-molecule microarray, Alexa647 label, 635/667 nm fluorescence, artefact control for SMM control protein annotation, profiling panel (AID 1117); details: alpha-BTX-A647 binding fluorescence, higher = more signal
Alpha-bungarotoxin (Bungarus multicinctus), sequence (P60615 whole entry, looked up): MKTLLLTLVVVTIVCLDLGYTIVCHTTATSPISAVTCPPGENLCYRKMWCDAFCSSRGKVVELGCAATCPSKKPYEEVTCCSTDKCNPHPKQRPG

[11] = molecular target: Albumin (Bos taurus) (UniProt P02769); assay: compounds binding labelled BSA control protein – biochemical, small-molecule microarray, Alexa647 label, 635/667 nm fluorescence, artefact control for SMM control protein annotation, profiling panel (AID 1118); details: BSA-A647 binding, fluorescence 635 nm, higher = more signal;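 note: score merges 667 nm emission intensity and signal-to-noise per printed compound spot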
Albumin (Bos taurus), sequence (P02769 whole entry, looked up): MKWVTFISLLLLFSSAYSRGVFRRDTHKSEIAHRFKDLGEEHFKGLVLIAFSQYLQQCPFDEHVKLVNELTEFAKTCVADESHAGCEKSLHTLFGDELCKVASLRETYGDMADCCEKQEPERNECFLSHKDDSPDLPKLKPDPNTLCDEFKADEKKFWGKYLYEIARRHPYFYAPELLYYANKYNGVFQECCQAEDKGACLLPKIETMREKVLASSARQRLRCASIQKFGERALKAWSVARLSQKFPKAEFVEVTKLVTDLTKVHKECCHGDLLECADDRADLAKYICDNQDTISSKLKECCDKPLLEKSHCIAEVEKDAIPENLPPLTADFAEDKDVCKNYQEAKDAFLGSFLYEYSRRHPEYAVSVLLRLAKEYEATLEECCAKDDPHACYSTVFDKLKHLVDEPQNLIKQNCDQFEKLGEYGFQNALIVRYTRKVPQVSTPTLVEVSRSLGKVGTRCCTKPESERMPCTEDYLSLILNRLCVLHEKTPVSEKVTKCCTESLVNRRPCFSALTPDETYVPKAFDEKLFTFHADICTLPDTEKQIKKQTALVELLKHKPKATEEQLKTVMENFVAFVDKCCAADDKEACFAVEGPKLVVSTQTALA

[12] = probe aXIP binding to arrayed compounds – biochemical, NeuroSMM set, 635/667 nm fluorescence, primary screen (AID 1119); details: small-molecule microarray, higher = more signal, called active from +8 up or from −8 down;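 note: probe is the protein aXip251-270 applied at 1 µg/mL to compound-printed slides; binding of probe to printed compounds measured as 667 nm fluorescence plus signal to noise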
[13] = probe aNOTCH3 binding on compound microarray – biochemical, small-molecule microarray, 635/667 nm fluorescence, primary screen (AID 1120); details: higher = more signal;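 note: probe is a biotin-tagged antibody raised against NOTCH3 rather than NOTCH3 protein; score merges spot fluorescence near 667 nm with spot signal to noise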
[14] = probe aNOTCH2 binding on compound microarray – biochemical, small-molecule microarray, 635/667 nm fluorescence, primary screen (AID 1121); details: higher = more signal;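 note: score merges feature fluorescence read at 667 nm with its signal to noise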
[15] = molecular target: Carbonic anhydrase 2 (Homo sapiens) (UniProt P00918); assay: compounds binding carbonic anhydrase 2 – biochemical, small-molecule microarray, Alexa647-labelled CAII, profiling panel (AID 1122); details: CAII-A647 binding fluorescence, higher = more signal
[16] = COS7 lysate on small-molecule microarray, probe aHis, 635 nm (AID 1123); details: COS7 cell lysate, fluorescence, higher = more signal;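 note: z-score combines 667nm fluorescence intensity with signal-to-noise per printed compound spot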
[17] = probe aLAP1 signal on lysate-treated microarray – cell lysate, small-molecule microarray, COS7 lysate, primary screen (AID 1124); details: probe aLAP1, fluorescence, higher = more signal;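 note: lysate comes from COS7 cells expressing LAP1 and is applied at 0.3 µg/mL; score merges spot fluorescence near 667 nm with signal-to-noise over triplicate slides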
[18] = tested on: Sam68 (KHDRBS1); assay: compounds binding KHDRBS1 protein – biochemical, small-molecule microarray, 635 nm fluorescence, primary screen (AID 1125); details: higher = more signal;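 note: score merges 667 nm channel intensity with signal to noise over triplicate slides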
[19] = tested on: Chordin-like protein 2 (CHRDL2); assay: compounds binding chordin-like 2 – biochemical, small-molecule microarray, 635 nm fluorescence, primary screen (AID 1126); details: fluorescence 635 nm, higher = more signal;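 note: printed compound slides probed with Chrdl2 protein at 4 µg/mL for 1 h at 4 C; score merges 667 nm emission intensity with signal to noise over three replicate slides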
[20] = molecular target: Concanavalin-A (Canavalia ensiformis) (UniProt P02866); assay: compounds binding concanavalin A lectin – biochemical, small-molecule microarray, Alexa647 label, 635 nm, artefact control for SMM control protein annotation, primary screen (AID 1127); details: ConA-A647 binding fluorescence, higher = more signal;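 note: z combines 667 nm emission intensity with signal-to-noise across three replicate slides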
Concanavalin-A (Canavalia ensiformis), sequence (P02866 whole entry, looked up): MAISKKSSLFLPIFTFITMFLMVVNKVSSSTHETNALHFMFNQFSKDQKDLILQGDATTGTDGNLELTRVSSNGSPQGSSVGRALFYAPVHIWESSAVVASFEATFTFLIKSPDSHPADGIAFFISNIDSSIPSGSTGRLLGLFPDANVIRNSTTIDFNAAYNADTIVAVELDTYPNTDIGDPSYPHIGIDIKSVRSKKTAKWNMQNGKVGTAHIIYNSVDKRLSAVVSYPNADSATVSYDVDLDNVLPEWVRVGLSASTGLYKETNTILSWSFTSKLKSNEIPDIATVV

SMILES | composite z-score [1] | z-score [2] | composite z-score [3] | composite z-score [4] | composite z-score [5] | composite z-score [6] | composite z-score [7] | composite z-score [8] | composite z-score [9] | composite z-score [10] | composite z-score [11] | composite Z-score [12] | composite z-score [13] | composite z-score [14] | composite z-score [15] | composite z-score [16] | composite z-score [17] | composite z-score [18] | composite z-score [19] | composite z-score [20]
C=CCC(OC(C)=O)[C@@H]1[C@@H](N(Cc2cccc3ccccc23)C(=O)c2ccc(-c3ccccc3)cc2)c2cc(OCCCO)ccc2N1C(=O)c1ccc2ccccc2n1 (stereo not given in full) | 0.237 | 0.15 | 0.258 | 0.249 | 0.979 | -0.0685 | 0.158 | -0.278 | 0.529 | -0.0098 | 0.192 | -0.0401 (inactive) | 0.119 | -0.0639 | 0.0528 | 0.181 | 0.649 | 0.464 | 0.41 | -0.288
CC(C)N1CC=CC23O[C@@H]4C=CCCOC(=O)C4[C@H]2C(=O)N(CCCCCO)[C@@H]3C1=O (stereo not given in full) | -0.734 | -0.26 | -1.18 | 0.861 | -1.34 | -0.124 | -0.0011 | -0.123 | 1.92 | 2.25 | 0.62 | 0.23 (inactive) | -0.214 | -0.153 | 0.853 | 0.19 | 0.543 | -0.411 | -0.654 | 0.878
COC(=O)[C@@]1(Cc2ccc(OC)cc2)[C@H]2c3cc(C(=O)N(C)C)n(Cc4ccsc4Br)c3C[C@H]2CN1C(=O)c1ccccc1 | 0.835 | -0.235 | -0.318 | 1.01 | 0.511 | 0.281 | 0.696 | 1.61 | 2.24 | 0.177 | 0.968 | -0.362 (inactive) | 0.69 | 0.371 | 0.898 | 1.65 | 0.107 | 0.399 | -0.0018 | 0.852
CCOC(=O)C1=CC[C@@H](c2ccccc2Cl)N(S(=O)(=O)c2ccc(C)cc2)[C@H]1c1cccc(OC)c1 | 0.414 | -0.587 | -0.0038 | 0.107 | 0.369 | 0.0382 | 0.123 | 0.216 | 0.111 | 0.253 | 0.453 | -0.161 (inactive) | -0.014 | -0.115 | 0.304 | 0.878 | -0.151 | 0.371 | -0.0126 | 0.577
C#CCN([C@H](/C=C/C1CC1)[C@@H](O)Cc1ccccc1)[C@@H](Cc1ccccc1)C(=O)OC | -0.197 | -2.64 | 0.0052 | -0.752 | -0.861 | -0.124 | 0.0639 | -0.33 | -0.188 | -0.0484 | -0.578 | -0.232 (inactive) | 0.15 | -0.164 | -0.179 | -0.485 | -0.454 | 0.0511 | 0.686 | -0.249
O=C1OCCC=C[C@H]2OC34C=CCN(c5ccc(Cl)cc5)C(=O)[C@H]3N(CCO)C(=O)[C@@H]4C12 (stereo not given in full) | -0.646 | 0.318 | -1.34 | -0.585 | -0.1 | -0.239 | -0.262 | -0.274 | -0.855 | -0.957 | 0.597 | 0.359 (inactive) | -0.406 | -0.189 | 0.859 | -0.387 | -0.419 | -0.914 | -0.291 | -0.648
COCCOC(=O)N1C(=O)[C@@]2(c3cc(C#CC4(O)CCCCCC4)ccc31)[C@H](c1ccc(OCCO)cc1)N1[C@H](c3ccccc3)[C@H](c3ccccc3)OC(=O)[C@H]1[C@@H]2C(N)=O | 0.448 | -2.2 | 0.547 | 1.04 | -0.111 | -0.0472 | 0.199 | 0.53 | 1.73 | 1.9 | 0.119 | 0.189 (inactive) | 0.0876 | -0.0907 | 0.3 | 0.615 | 0.519 | 1.3 | 0.986 | 1.17
CC(C)[C@@H](C(=O)O)n1cc(-c2ccccc2)nn1 | 0.972 | 0.281 | 0.396 | 0.913 | 0.957 | 0.0145 | 0.227 | -0.0238 | 0.941 | 1.03 | 0.739 | 0.0388 (inactive) | -0.0225 | -0.0454 | 0.39 | 0.575 | 0.547 | 1.06 | -0.145 | 1.12
